Measured values from PubChem BioAssay (NCI).
This is part of a sample that, as a whole, favours compounds with a hit. Of some 83,000 tested, about 20% had one in any assay.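 Each cell line was grown in a 96-well plate and treated with one concentration of compound for 48 hours. Values below 10 were considered active.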 Activity calls are given as the source filed them.

Legend:
Assay in all cases: NCI-60 one-dose screen, 48 h (100 = growth as untreated, 0 = no growth, -100 = all killed)
Details in all cases: 10 µM unless noted
HCT-15 colon = test system: HCT-15 colon
HT29 colon = test system: HT29 colon
SNB-75 CNS = test system: SNB-75 CNS
SNB-19 CNS = test system: SNB-19 CNS
U251 CNS = test system: U251 CNS
PC-3 prostate = test system: PC-3 prostate
SK-MEL-5 melanoma = test system: SK-MEL-5 melanoma
UACC-62 melanoma = test system: UACC-62 melanoma
LOX IMVI melanoma = test system: LOX IMVI melanoma
SK-MEL-28 melanoma = test system: SK-MEL-28 melanoma
SK-MEL-2 melanoma = test system: SK-MEL-2 melanoma
EKVX NSCLC = test system: EKVX NSCLC
SN12C renal = test system: SN12C renal
UO-31 renal = test system: UO-31 renal
TK-10 renal = test system: TK-10 renal
ACHN renal = test system: ACHN renal
CAKI-1 renal = test system: CAKI-1 renal
A498 renal = test system: A498 renal
CCRF-CEM leukemia = test system: CCRF-CEM leukemia
MOLT-4 leukemia = test system: MOLT-4 leukemia

Measured: growth

CCCc1cc2c(cc1CN(Cc1cc3c(cc1CCC)OCO3)C(=N)OCC)OCO2
inactive: HCT-15 colon 94.8% | HT29 colon 52.4% | SNB-75 CNS 95.6% | SNB-19 CNS 94% | U251 CNS 67.3% | PC-3 prostate 59.3% | SK-MEL-5 melanoma 88.8% | UACC-62 melanoma 77.2% | LOX IMVI melanoma 83.6% | SK-MEL-28 melanoma 102% | SK-MEL-2 melanoma 81.3% | EKVX NSCLC 75% | SN12C renal 80% | UO-31 renal 67.3% | TK-10 renal 72.9% | ACHN renal 90.4% | CAKI-1 renal 83.5% | A498 renal 97.6% | CCRF-CEM leukemia 80.4% | MOLT-4 leukemia 93.5%

CC(=O)O[C@H]1[C@H](CC#CC#CC[C@@H]2C[C@]3(C)[C@H]4CC=C5[C@H]6[C@@H](C)[C@H](C)CC[C@]6(C(=O)NCCN(CCN)CCN)CC[C@@]5(C)[C@]4(C)CC[C@H]3C(C)(C)[C@H]2OC(C)=O)C[C@]2(C)[C@H]3CC=C4[C@H]5[C@@H](C)[C@H](C)CC[C@]5(C(=O)NCCN(CCN)CCN)CC[C@@]4(C)[C@]3(C)CC[C@H]2C1(C)C
inactive: HCT-15 colon 26.8% | HT29 colon 58.1% | SNB-75 CNS 68.1% | SNB-19 CNS 31.9% | U251 CNS 36.2% | PC-3 prostate 51.7% | SK-MEL-5 melanoma 92.2% | UACC-62 melanoma 40.9% | LOX IMVI melanoma 50.9% | SK-MEL-28 melanoma 85% | SK-MEL-2 melanoma 67% | SN12C renal 51.9% | UO-31 renal 33.7% | TK-10 renal 110% | ACHN renal 75.9% | CAKI-1 renal 35% | A498 renal 122% | CCRF-CEM leukemia 19.8% | MOLT-4 leukemia 26.8%
active: EKVX NSCLC -6.42%

CCCCOc1ncnc2nc[nH]c12
inactive: HCT-15 colon 108% | HT29 colon 96.3% | SNB-75 CNS 95.7% | SNB-19 CNS 99.8% | U251 CNS 106% | PC-3 prostate 107% | SK-MEL-5 melanoma 105% | UACC-62 melanoma 104% | LOX IMVI melanoma 103% | SK-MEL-28 melanoma 111% | SK-MEL-2 melanoma 104% | EKVX NSCLC 112% | SN12C renal 102% | UO-31 renal 99.7% | TK-10 renal 101% | ACHN renal 101% | CAKI-1 renal 106% | A498 renal 97% | CCRF-CEM leukemia 113% | MOLT-4 leukemia 91.9%

COc1cc2c(cc1OCCCOc1cc3c(cc1OC)C(=O)N1CCC[C@H]1C=N3)C=CC(C)(C)O2
inactive: HCT-15 colon 89.9% | HT29 colon 99.7% | SNB-75 CNS 93.8% | SNB-19 CNS 85.9% | U251 CNS 66.6% | PC-3 prostate 78.9% | SK-MEL-5 melanoma 66.4% | UACC-62 melanoma 81% | LOX IMVI melanoma 69.6% | SK-MEL-28 melanoma 33.2% | SK-MEL-2 melanoma 88.4% | EKVX NSCLC 154% | SN12C renal 94.3% | UO-31 renal 96.5% | TK-10 renal 187% | ACHN renal 95.7% | CAKI-1 renal 106% | A498 renal 98.8% | MOLT-4 leukemia 65%
active: CCRF-CEM leukemia 6.05%

Oc1c(-c2cc(C(F)(F)F)[nH]n2)cc(Cl)c(OCc2ccc(Cl)cc2)c1-c1ccc(Cl)c(C(F)(F)F)c1
inactive: SNB-19 CNS 18.6%
active: HCT-15 colon -11.5% | HT29 colon 6.96% | SNB-75 CNS -17.6% | U251 CNS 8.65% | PC-3 prostate 4.7% | SK-MEL-5 melanoma -60.2% | UACC-62 melanoma -17.3% | LOX IMVI melanoma 1.76% | SK-MEL-28 melanoma -19.9% | SK-MEL-2 melanoma -40.9% | EKVX NSCLC 4.67% | SN12C renal 5.54% | UO-31 renal -27.6% | TK-10 renal 7.21% | ACHN renal 0.909% | CAKI-1 renal -15.7% | A498 renal -51.1% | CCRF-CEM leukemia 5.04% | MOLT-4 leukemia -14.8%

COc1cc(/C=C/C(=O)c2c(C)nc3ccccc3c2C)ccc1OCCCOc1cc2c(cc1OC)C(=O)N1CCC[C@H]1C=N2
active: HCT-15 colon -25.9% | HT29 colon -71.9% | SNB-75 CNS -76.8% | SNB-19 CNS -49.8% | U251 CNS -66.4% | PC-3 prostate -15.9% | SK-MEL-5 melanoma -98.8% | UACC-62 melanoma -81.3% | LOX IMVI melanoma -99.3% | SK-MEL-28 melanoma -63.1% | SK-MEL-2 melanoma -61.3% | EKVX NSCLC -76.4% | TK-10 renal -65.8% | ACHN renal -41.2% | CAKI-1 renal 4.18% | A498 renal -76.4% | CCRF-CEM leukemia -48.6% | MOLT-4 leukemia -25.5%
inactive: SN12C renal 10.2% | UO-31 renal 14.2%

C=C(CN1CC=CCC1)[C@@H]1CC[C@]2(C(=O)OC)CC[C@]3(C)[C@H](CC[C@@H]4[C@@]5(C)CC[C@H](OC(C)=O)C(C)(C)[C@@H]5CC[C@]43C)[C@@H]12
inactive: HCT-15 colon 105% | HT29 colon 75.3% | SNB-75 CNS 88.4% | SNB-19 CNS 86% | U251 CNS 83.2% | PC-3 prostate 61.4% | SK-MEL-5 melanoma 90.3% | UACC-62 melanoma 80.7% | LOX IMVI melanoma 99.7% | SK-MEL-28 melanoma 94.9% | SK-MEL-2 melanoma 103% | EKVX NSCLC 109% | SN12C renal 92.8% | UO-31 renal 86.4% | TK-10 renal 121% | ACHN renal 102% | CAKI-1 renal 81.2% | A498 renal 113% | CCRF-CEM leukemia 82.7% | MOLT-4 leukemia 82.1%

CCOC(=O)NNc1cccc(Cl)c1
inactive: HCT-15 colon 107% | HT29 colon 109% | SNB-75 CNS 77.2% | SNB-19 CNS 98% | U251 CNS 100% | PC-3 prostate 89.7% | SK-MEL-5 melanoma 101% | UACC-62 melanoma 83.8% | LOX IMVI melanoma 92.8% | SK-MEL-28 melanoma 109% | SK-MEL-2 melanoma 116% | EKVX NSCLC 90.6% | SN12C renal 114% | UO-31 renal 70.6% | TK-10 renal 120% | ACHN renal 93.5% | CAKI-1 renal 90% | A498 renal 85.5% | CCRF-CEM leukemia 103% | MOLT-4 leukemia 113%

CCCNC(=S)N/N=C(\C)c1ccccn1
active: LOX IMVI melanoma 9.29% | UO-31 renal -0.774% | CAKI-1 renal 6.68% | MOLT-4 leukemia 6.93%
inactive: HCT-15 colon 28.5% | HT29 colon 37.2% | SNB-75 CNS 74.2% | SNB-19 CNS 38.4% | U251 CNS 21.7% | PC-3 prostate 26.7% | SK-MEL-5 melanoma 22.4% | UACC-62 melanoma 11.1% | SK-MEL-28 melanoma 52.4% | SK-MEL-2 melanoma 69.8% | EKVX NSCLC 12.1% | SN12C renal 31.6% | TK-10 renal 47.4% | ACHN renal 10.8% | A498 renal 30.8% | CCRF-CEM leukemia 15.9%

CCN(C(=O)Nc1cccc2ccccc12)c1ccccc1
inactive: HCT-15 colon 90.8% | HT29 colon 103% | SNB-75 CNS 92.4% | SNB-19 CNS 102% | U251 CNS 97.7% | PC-3 prostate 85.9% | SK-MEL-5 melanoma 95.5% | UACC-62 melanoma 80.5% | LOX IMVI melanoma 102% | SK-MEL-28 melanoma 112% | SK-MEL-2 melanoma 108% | EKVX NSCLC 95.9% | SN12C renal 103% | UO-31 renal 73% | TK-10 renal 108% | ACHN renal 99.5% | CAKI-1 renal 99.9% | A498 renal 90.2% | CCRF-CEM leukemia 109% | MOLT-4 leukemia 72.6%

O=C(CCCCCCc1nc2ccc(Br)cc2[nH]1)NO
inactive: HCT-15 colon 35.9% | PC-3 prostate 16.7% | EKVX NSCLC 28.6%
active: HT29 colon 1.25% | SNB-75 CNS -2.57% | SNB-19 CNS 1.94% | U251 CNS -15.4% | SK-MEL-5 melanoma -81.5% | UACC-62 melanoma -79.8% | LOX IMVI melanoma -98.9% | SK-MEL-28 melanoma -16.7% | SK-MEL-2 melanoma -5.43% | SN12C renal 1.73% | UO-31 renal -17.9% | TK-10 renal -13.9% | ACHN renal -36.2% | CAKI-1 renal -41.5% | A498 renal 9.4% | CCRF-CEM leukemia 9.8% | MOLT-4 leukemia 7.38%

CCCCCCCCCCCC1=NC(C)(C)CN1C(C)(C)CO
inactive: SNB-75 CNS 49.3% | SNB-19 CNS 114% | U251 CNS 21.4% | PC-3 prostate 54.9% | SK-MEL-2 melanoma 49.4% | EKVX NSCLC 64.6% | SN12C renal 59.8% | UO-31 renal 46.7% | TK-10 renal 70.3% | ACHN renal 56.7% | CAKI-1 renal 63.2% | A498 renal 90.1% | CCRF-CEM leukemia 26.6% | MOLT-4 leukemia 74%
active: HCT-15 colon 8.9% | HT29 colon -29.3% | SK-MEL-5 melanoma 8.52% | UACC-62 melanoma -69.5% | LOX IMVI melanoma -35.1% | SK-MEL-28 melanoma -5.89%

NC(=Nc1ccccc1)SCCCSC(N)=Nc1ccccc1
inactive: HCT-15 colon 82.4% | HT29 colon 93.9% | SNB-75 CNS 78.4% | SNB-19 CNS 95.8% | U251 CNS 95.6% | PC-3 prostate 74.7% | SK-MEL-5 melanoma 85.5% | UACC-62 melanoma 73.4% | LOX IMVI melanoma 86.7% | SK-MEL-28 melanoma 106% | SK-MEL-2 melanoma 90.8% | EKVX NSCLC 78.8% | SN12C renal 89.3% | UO-31 renal 42.1% | TK-10 renal 101% | ACHN renal 81.5% | CAKI-1 renal 76.4% | A498 renal 80.2% | CCRF-CEM leukemia 79.3% | MOLT-4 leukemia 90.8%

CN(C)c1ccc(Nc2c3ccccc3nc3ccccc23)cc1
active: HCT-15 colon 6.89% | HT29 colon 8.13% | SNB-75 CNS 9.38% | SK-MEL-5 melanoma 9.1% | LOX IMVI melanoma -7.85% | UO-31 renal -31% | ACHN renal -18.8% | CAKI-1 renal -13.5% | MOLT-4 leukemia 6.01%
inactive: SNB-19 CNS 28.4% | U251 CNS 23% | PC-3 prostate 33% | UACC-62 melanoma 14.3% | SK-MEL-28 melanoma 26% | SK-MEL-2 melanoma 40.1% | EKVX NSCLC 19.1% | SN12C renal 16.4% | TK-10 renal 34.1% | A498 renal 14.2% | CCRF-CEM leukemia 19.9%

N[C@@H](CO)C(=O)O
inactive: HCT-15 colon 109% | HT29 colon 109% | SNB-75 CNS 93.3% | SNB-19 CNS 105% | U251 CNS 102% | PC-3 prostate 96.8% | SK-MEL-5 melanoma 104% | UACC-62 melanoma 91.9% | LOX IMVI melanoma 130% | SK-MEL-28 melanoma 107% | SK-MEL-2 melanoma 116% | EKVX NSCLC 84.3% | SN12C renal 101% | UO-31 renal 83.4% | TK-10 renal 125% | ACHN renal 107% | CAKI-1 renal 91.2% | A498 renal 85.3% | CCRF-CEM leukemia 94.8% | MOLT-4 leukemia 101%
